These results are taken from PubChem BioAssay (NCI).

Each structure is given as a SMILES string. The panel holds about 79,000 compounds, 15% with a hit somewhere; the sample as a whole holds those more often. A number with no mark means an inactive call. No stated cut-off is given here; in the data, active means growth inhibition above about 70%; inactive means the rest.

One test can be described thus: NCI Yeast Anticancer Drug Screen. Data for the rad50 strain (AID 155).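 Further: 0% = growth of vehicle-only cultures of the same strain.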 Conditions: S. cerevisiae rad50 strain growth inhibition; at 50.0 µM; active compounds read high. Put shortly: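 Readout: growth inhibition relative to vehicle-treated cultures. Compound exposure was carried out in a genetically defined yeast strain deficient in DNA damage repair.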
On to `O=C1OC(=O)c2ccccc21`, for which the growth inhibition is 5.25%.

On to `CSc1nsc(SC)c1C(N)=O`, for which the growth inhibition was -0.25%.

As for `ClCC1CCCO1` (stereo not given), the growth inhibition is 23.1%.

Turning to `C=CC(=O)OCCCS(=O)(=O)[O-].C=CC(=O)OCCCS(=O)(=O)[O-].NC1CCCCC1N.[Pt+4]`, the growth inhibition is 3.05%.

On to `NCc1c(Cl)c(Cl)c(Cl)c(CN)c1Cl`, for which the growth inhibition is 21.3%.

Regarding `O=C1c2ccccc2C(=O)c2c1cccc2S(=O)(=O)Nc1ccccc1`, the growth inhibition was -1.45%.

On to `COC(=O)c1nc[nH]c1C(=O)OC`, for which the growth inhibition was 10.2%.

`O=C1c2ccccc2C(=O)N1c1ccc(C(F)(F)F)cc1[N+](=O)[O-]`: the growth inhibition was -1.25%.

Turning to `COc1ccccc1C(=O)O`, the growth inhibition was -7.45%.

On to `CC(C)=NNC(=O)c1ccccc1O`, for which the growth inhibition was 33.9%.

Regarding `COC1/C=C/OC2(C)Oc3c(C)c(O)c4c(O)c(c(C5SCCS5)c(O)c4c3C2=O)NC(=O)/C(C)=C\C=C\C(C)C(O)C(C)C(O)C(C)C(O)C1C` (stereo not given), the growth inhibition was 5.15%.

In the case of `CCCCCC1NC(C)(C)CO1` (stereo not given), the growth inhibition is 1.25%.

Take `CN(/N=C\c1ccc([N+](=O)[O-])cc1)C(=O)c1ccccc1`: the growth inhibition is -6.85%.

`Cc1cn(C2CC3OP(=O)(OCc4ccccc4)OCC3O2)c(=O)[nH]c1=O` (stereo not given): the growth inhibition was 5.35%.

Turning to `N#CC(C#N)=CNC(=S)Nc1ccc(S(=O)(=O)Nc2nccs2)cc1`, the growth inhibition was -24.7%.

Consider `CCOc1ccccc1NC(=O)CC1Sc2ccccc2NC1=O` (stereo not given), for which the growth inhibition is 24.5%.

Consider `Cc1cc(Cl)c(Cl)cc1NC(=O)c1c(Br)c(Br)c(Br)c(Br)c1C(=O)O`, for which the growth inhibition was 0.7%.

Take `COc1c2cc(C(C)(C)C)cc1CSCc1cc(C(C)(C)C)cc(c1OC)CCCCC2`: the growth inhibition was -1.25%.

With `CCOCCOCCOCOCCOCCOCC`, the growth inhibition was 17.2%.

On to `CCc1ccc(O)cc1`, for which the growth inhibition was -3.4%.

For the molecule `NC(N)=NC(=S)Nc1ccc(Cl)cc1`, the growth inhibition is 21.6%.

For the molecule `CCCN1C(=O)CN(S(=O)(=O)c2ccc(Cl)cc2)C1=O`, the growth inhibition is -1.1%.

Take `CCN(CC)CCSSCCN(CC)CC`: the growth inhibition was -9%.

As for `CCCCCCCCCCCCS(=O)(=O)O` (tested in a mixture with another compound), the growth inhibition was -5.1%.

`CC(Nc1cnccn1)Nc1cnccn1`: the growth inhibition was -3.1%.

As for `Cn1cc(S(C)=O)c(=O)c2ccccc21` (stereo not given), the growth inhibition is 2.65%.

For the molecule `COC(=O)C1(CC(=O)c2ccccc2)NC(=S)NC(=O)C1C#N` (stereo not given), the growth inhibition was 1.85%.

`CCCCCCCCCCCC(=O)NC(=S)Nc1ccc(C(=O)OCC)cc1`: the growth inhibition was 29.9%.

As to `Cn1nnc(CCCl)n1`, the growth inhibition is -5.35%.

Consider `C=C(C)Cc1c(C)c(Cl)cc(Cl)c1OC(=O)Nc1ccccc1`, for which the growth inhibition is 31.8%.

On to `COC(=O)C1(O)C(=O)NC2=C1C(=O)c1ccccc1C2=O` (stereo not given), for which the growth inhibition is 9.75%.

With `COC(=O)Cc1oc(=O)n(-c2ccccc2)c(=O)c1C(=O)OC`, the growth inhibition was 6.75%.

As for `N#CC1=C(N)NC(=O)C(C(N)=O)C1c1ccccc1Cl` (stereo not given), the growth inhibition was -16.6%.

Take `CSc1ccc(C(=NO)c2ccc(SC)cc2)cc1`: the growth inhibition was -11.4%.

In the case of `CCCNc1nc(Cl)nc2c1cnn2C`, the growth inhibition is 7.6%.

Take `CN1CCC2(CC1)C(=O)N(Cc1ccccc1)C(=O)C2c1ccccc1` (stereo not given): the growth inhibition was -9.95%.

For the molecule `CCCCn1cnc2c(=S)nc[nH]c21`, the growth inhibition was -2.7%.

As for `CC(=O)c1c(C)n(-c2ccccc2)c2c1nnc1ccccc12`, the growth inhibition was 3.3%.

Regarding `Cc1cc(Cl)cc(Cl)c1OCC(=O)O`, the growth inhibition was 6.3%.

`S=C(SCc1nc(-c2ccc(Cl)cc2)no1)N1CCSCC1`: the growth inhibition was -1.9%.

The nature of another test: NCI Yeast Anticancer Drug Screen. Data for the mec2-1 strain (AID 157). Conditions: S. cerevisiae mec2-1 strain, at 50.0 µM, active compounds read high. Put shortly:
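Compounds were applied to mec2-1 yeast cells. Their growth was then compared with that of vehicle-treated cultures to give growth inhibition.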
Consider `O=C1OC(=O)c2ccccc21`, for which the growth inhibition is -15.2%.

As for `CSc1nsc(SC)c1C(N)=O`, the growth inhibition was -17.6%.

`ClCC1CCCO1` (stereo not given): the growth inhibition was 12.6%.

As to `C=CC(=O)OCCCS(=O)(=O)[O-].C=CC(=O)OCCCS(=O)(=O)[O-].NC1CCCCC1N.[Pt+4]`, the growth inhibition is -7.75%.

As for `NCc1c(Cl)c(Cl)c(Cl)c(CN)c1Cl`, the growth inhibition is -14.2%.

As to `O=C1c2ccccc2C(=O)c2c1cccc2S(=O)(=O)Nc1ccccc1`, the growth inhibition is 8.85%.

As to `COC(=O)c1nc[nH]c1C(=O)OC`, the growth inhibition was -25.9%.

As for `O=C1c2ccccc2C(=O)N1c1ccc(C(F)(F)F)cc1[N+](=O)[O-]`, the growth inhibition is 16.2%.

As for `COc1ccccc1C(=O)O`, the growth inhibition was -16.8%.

As for `CC(C)=NNC(=O)c1ccccc1O`, the growth inhibition is -7.7%.

For `COC1/C=C/OC2(C)Oc3c(C)c(O)c4c(O)c(c(C5SCCS5)c(O)c4c3C2=O)NC(=O)/C(C)=C\C=C\C(C)C(O)C(C)C(O)C(C)C(O)C1C` (stereo not given), the growth inhibition is 19.1%.

For the molecule `CCCCCC1NC(C)(C)CO1` (stereo not given), the growth inhibition is -2.95%.

In the case of `CN(/N=C\c1ccc([N+](=O)[O-])cc1)C(=O)c1ccccc1`, the growth inhibition was -4.15%.

Turning to `Cc1cn(C2CC3OP(=O)(OCc4ccccc4)OCC3O2)c(=O)[nH]c1=O` (stereo not given), the growth inhibition was 7.1%.

Regarding `N#CC(C#N)=CNC(=S)Nc1ccc(S(=O)(=O)Nc2nccs2)cc1`, the growth inhibition is -35.8%.

As for `CCOc1ccccc1NC(=O)CC1Sc2ccccc2NC1=O` (stereo not given), the growth inhibition is -14.7%.

Turning to `Cc1cc(Cl)c(Cl)cc1NC(=O)c1c(Br)c(Br)c(Br)c(Br)c1C(=O)O`, the growth inhibition was 11.4%.

With `COc1c2cc(C(C)(C)C)cc1CSCc1cc(C(C)(C)C)cc(c1OC)CCCCC2`, the growth inhibition was -3.4%.

As for `CCOCCOCCOCOCCOCCOCC`, the growth inhibition is -25.2%.

`CCc1ccc(O)cc1`: the growth inhibition is -25.9%.

For `NC(N)=NC(=S)Nc1ccc(Cl)cc1`, the growth inhibition is 1.6%.

Take `CCCN1C(=O)CN(S(=O)(=O)c2ccc(Cl)cc2)C1=O`: the growth inhibition was 4.05%.

On to `CCN(CC)CCSSCCN(CC)CC`, for which the growth inhibition is 3.7%.

As for `CCCCCCCCCCCCS(=O)(=O)O` (tested in a mixture with another compound), the growth inhibition was -6%.

`CC(Nc1cnccn1)Nc1cnccn1`: the growth inhibition is -3.55%.

`Cn1cc(S(C)=O)c(=O)c2ccccc21` (stereo not given): the growth inhibition was -1.6%.

As for `COC(=O)C1(CC(=O)c2ccccc2)NC(=S)NC(=O)C1C#N` (stereo not given), the growth inhibition was -13.9%.

For `CCCCCCCCCCCC(=O)NC(=S)Nc1ccc(C(=O)OCC)cc1`, the growth inhibition is 31.9%.

Regarding `Cn1nnc(CCCl)n1`, the growth inhibition is -5.1%.

As to `C=C(C)Cc1c(C)c(Cl)cc(Cl)c1OC(=O)Nc1ccccc1`, the growth inhibition is 9.6%.

As for `COC(=O)C1(O)C(=O)NC2=C1C(=O)c1ccccc1C2=O` (stereo not given), the growth inhibition is 5.8%.

Consider `COC(=O)Cc1oc(=O)n(-c2ccccc2)c(=O)c1C(=O)OC`, for which the growth inhibition was -3.05%.

As to `N#CC1=C(N)NC(=O)C(C(N)=O)C1c1ccccc1Cl` (stereo not given), the growth inhibition is -13.4%.

As for `CSc1ccc(C(=NO)c2ccc(SC)cc2)cc1`, the growth inhibition is 17.8%.

For the molecule `CCCNc1nc(Cl)nc2c1cnn2C`, the growth inhibition is -8.4%.

On to `CN1CCC2(CC1)C(=O)N(Cc1ccccc1)C(=O)C2c1ccccc1` (stereo not given), for which the growth inhibition was -6.95%.

Consider `CCCCn1cnc2c(=S)nc[nH]c21`, for which the growth inhibition is -1.9%.

In the case of `CC(=O)c1c(C)n(-c2ccccc2)c2c1nnc1ccccc12`, the growth inhibition is 3.65%.

`Cc1cc(Cl)cc(Cl)c1OCC(=O)O`: the growth inhibition is -1.35%.

In the case of `S=C(SCc1nc(-c2ccc(Cl)cc2)no1)N1CCSCC1`, the growth inhibition is -24.9%.
